AmpC inh detg = blocks E. coli AmpC beta-lactamase in detergent assay. AmpC hydrolysis of nitrocefin, absorbance 480 nm, 0.01% Triton. Potency, µM (doses to about 114 µM), for inactives: at the highest dose activity change, negative = inhibition, hits mostly inhibitors. hit rate 0.041% among 370,000. AID 485294;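 note: 0% = no-compound wells and -100% = no-enzyme wells; nearly all actives have a fitted effect of over 25% in size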
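20 mM phosphate pH 7.0 + 0.01% (detergent screen) or 0.0001% Triton X-100; 5.3 nM AmpC reagent; cpd preinc 15 min RT; nitrocefin (800 uM stock) to start; A480 q20 s × 4 min; Activity was normalised to no-enzyme and no-compound control wells.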
AmpC inh no detg = AmpC beta-lactamase inhibition without detergent; AmpC nitrocefin hydrolysis, absorbance 480 nm, 0.0001% Triton; Potency, µM (titrated, usually from 57.1 µM), for the others: at the highest dose activity change, negative = inhibition, most hits filed as inhibitors; hit rate 0.52% among 330,000;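 note: plate controls were no compound for no effect and no enzyme for full effect; nearly all actives have a fitted effect of over 20% in size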
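20 mM phosphate pH 7.0 + 0.01% (detergent screen) or 0.0001% Triton X-100; 5.3 nM AmpC reagent; cpd preinc 15 min RT; nitrocefin (800 uM stock) to start; A480 q20 s × 4 min; Activity was normalised to no-enzyme and no-compound control wells.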
Sm TGR inh = blocks Schistosoma mansoni thioredoxin glutathione reductase. hit rate 3% among 360,000. purified TGR, DTNB reduction, TNB absorbance 405 nm. Potency, µM (doses to about 114 µM), for the others: at the highest dose activity change, negative = inhibition, actives largely listed as inhibitors. AID 485364; note: nearly all actives have a fitted effect of over 60% in size
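Kinetic colorimetric format: TGR-catalysed, NADPH-driven DTNB reduction monitored via TNB absorbance. Enzyme dispensed at 20 nM; compound exposure 15 min at room temperature before reaction start.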
Giardia FBPA inh = blocks Giardia fructose-bisphosphate aldolase activity; A8B2U2; purified Giardia FBPA; Potency, µM (series often up to 59.6 µM), without a hit: top-dose activity, negative = inhibition, most hits filed as inhibitors; hit rate 0.71% among 290,000; AID 2451; note: nearly all actives have a fitted effect of over 55% in size
Target sequence (A8B2U2 whole entry, looked up): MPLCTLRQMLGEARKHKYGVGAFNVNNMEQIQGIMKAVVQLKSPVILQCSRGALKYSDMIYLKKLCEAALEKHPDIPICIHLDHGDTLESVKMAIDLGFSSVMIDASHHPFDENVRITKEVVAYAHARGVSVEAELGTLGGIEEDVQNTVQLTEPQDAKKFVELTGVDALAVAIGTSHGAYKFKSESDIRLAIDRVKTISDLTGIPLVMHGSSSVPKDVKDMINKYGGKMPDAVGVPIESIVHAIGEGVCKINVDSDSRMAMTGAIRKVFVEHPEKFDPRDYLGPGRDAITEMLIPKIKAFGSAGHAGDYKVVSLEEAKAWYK
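40 nM FBPA preincubated 10 min at RT with compound (up to 57.5 uM final), then substrate plus GAPDH/TPI/NAD/arsenate coupling and diaphorase/resazurin added. Fluorescence read after 20 min at RT, 525/598 nm.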
The depositor's hits bear a star; ? = inconclusive; · = no result shown; [ ] = another dose, or the depositor's remark. Hits are enriched below; roughly 3.6% of the tested compounds scored in any of these assays. Calls come from the whole dose curve; as a rule, active = well fitted curve in the direction sought with a large enough effect; inconclusive = small, poorly fitted or top-dose-only effect, or another doubt; inactive = no such curve, though single readings can be large; an effect the other way counts as inactive or inconclusive. Unless noted, % is set by controls: 0 for no effect and ±100 for the full control effect; potency is the fitted concentration of half-maximal effect.

SMILES	AmpC inh detg	AmpC inh no detg	Sm TGR inh	Giardia FBPA inh
COc1ccc(-c2sc3cc(OC)c(OC)cc3c2C#CC2(O)CCCCC2)cc1	4%	45%	8.9µM*	·
O=C1NNC(c2ccccc2)=N/C1=C\c1ccco1	-1%	25%	20µM*	-18%
C=C(C)C1CC=C(C)/C(=N/NC(=O)c2ccccc2[N+](=O)[O-])C1 (configuration not stated)	5%	16µM*	3%	0%
CC1CC(C)CN(C(=O)C2CCN(S(=O)(=O)c3c(Cl)cccc3Cl)CC2)C1 (configuration not stated)	0%	36%	-1%	·
CCOC(=O)C1CCN(C(=O)C2CCN(S(=O)(=O)c3cccc4nsnc34)CC2)CC1	-1%	2%	-16%	·
O=C(NC(=S)NNC(=O)c1cccs1)c1ccccc1	1%	-28%	50µM*	·
CCNc1ccc(Br)cc(C(=O)/C=C/c2ccc(Cl)cc2)c1=O	-8%	-53%	10µM*	?
O=C1OCCC1Sc1nnc(-c2ccc(Br)cc2)o1 (configuration not stated)	-10%	-15%	-8%	2%
Cc1ccc(NC(=O)C(CC(C)C)NS(=O)(=O)c2ccc3c(c2)oc(=O)n3C)c(C)c1 (configuration not stated)	14%	·	6%	·
N#Cc1ccc2c(c1)NC(=O)C1CCCN21 (configuration not stated)	2%	-42%	20µM*	-8%
CC(=O)Nc1ccc2nc(-c3ccc(Br)o3)[nH]c2c1	-6%	-16%	25µM*	-28%
CCOc1c(Cl)cc(CNc2ccc3[nH]c(=O)[nH]c3c2)cc1OC	24%	·	-22%	·
Cc1ccc(C(=O)N/N=C/c2ccc(-c3ccc(Br)cc3[N+](=O)[O-])o2)o1	4%	-36%	50µM*	·
O=C(C1CCN(C2CC(=O)N(c3cccc(Cl)c3)C2=O)CC1)N1CCCC1 (configuration not stated)	?	17%	22µM*	-3%
Cc1csc(NC(=O)c2ccccc2)n1	-15%	-16%	-29%	-13%
O=C(CCl)c1cc2c3c(c1)CC(=O)N3CCC2	-1%	-2%	1.6µM*	-12%
O=C(CNC1CCCCCC1)Nc1ccc(S(=O)(=O)NC2CC2)cc1	0%	0.16µM*	-6%	1%
CCCCN(C(=O)Cn1nnc2ccccc21)C(C(=O)NCc1ccco1)c1ccncc1 (configuration not stated)	-1%	15%	56µM*	-27%
O=C(CSc1cc(Cl)ccc1Cl)Nc1ccc(N2CCOCC2)cc1	-9%	-9%	-22%	·
COc1cc2c(cc1OC)C1=C(C#N)CN(CC(=O)O)CN1CC2	-11%	46%	35µM*	-23%
CC1CCN(C(=O)c2[nH]cnc2C(=O)Nc2nccs2)CC1	4%	2%	28µM*	·
COc1ccccc1N1C(=O)CC(Sc2nc(C)cc(C)n2)C1=O (configuration not stated)	-2%	-28%	0%	3%
Cc1c(NC(=O)c2cccc(NC(=O)COc3cccc(Br)c3)c2)c(=O)n(-c2ccccc2)n1C	·	24%	·	·
COc1ccc([N+](=O)[O-])cc1NC(=S)Nc1ccccc1	4%	-22%	28µM*	-8%
Cc1cc(-c2n[nH]c(=S)n2/N=C/C=C/c2ccco2)n[nH]1	-2%	-29%	22µM*	?
SMILES	AmpC inh detg	AmpC inh no detg	Sm TGR inh	Giardia FBPA inh
NC(=O)c1c(NC(=O)CN2CCOCC2)sc2c1CCC2	-14%	6%	35µM*	-7%
COc1ccc(CNC(=O)COC(=O)c2cc(-c3ccc(Cl)s3)nc3ccccc23)cc1	1%	-19%	1%	2%
CN(CC(=O)Nc1ccc(N2CCOCC2)cc1)C(=O)CCc1ccccc1Cl	-19%	22%	35µM*	·
COc1cccc(CNC(=O)c2nn(-c3ccccc3Cl)nc2CO)c1	-8%	·	1%	·
CCOC(=O)c1c(C)c(C(=O)NCCc2ccc(OC)cc2)c(C)n1CC	7%	·	22µM*	·
CCN(CC)C(=O)c1sc2nc(-c3cccs3)cc(-c3cccs3)c2c1N	1%	-38%	89µM*	1%
O=C(NC1CC1)C1=C[C@@H](c2coc3ccccc3c2=O)C[C@@H](OCCCCO)O1	-2%	47%	45µM*	0%
CC(=O)c1cccc(N(CC(=O)N2CCCC2)S(C)(=O)=O)c1	?	-6%	45µM*	6%
COc1ccc(CCNC(=O)CSCC(=O)Nc2cc(S(C)(=O)=O)ccc2Cl)cc1	·	-6%	·	·
Cc1ccc(CNC(=O)C2CCN(S(=O)(=O)c3cccs3)CC2)cc1	-6%	-9%	-4%	3%
O=C(NCc1ccccc1)C(c1ccccc1)N(C(=O)c1csnn1)C1CCCC1 (configuration not stated)	-4%	7%	4%	·
COc1ccc2cc(C#N)c(=O)oc2c1	·	·	·	2%
O=C(/C=C/c1cccnc1)c1ccc(F)c(F)c1	-5%	-17%	28µM*	-23%
Cc1ccc(-c2nc3nc(C)cc(N4CCN(c5cc(Cl)ccc5C)CC4)n3n2)cc1	-1%	·	-33%	·
COc1ccc(C(=O)COC(=O)CCN2C(=O)C3C4C=CC(C5CC45)C3C2=O)cc1 (configuration not stated)	3%	46%	25µM*	·
CCCCOc1cccc(C(=O)NC(=S)Nc2cccnc2)c1	?	-18%	-17%	-20%
CCOc1cc(/C=C2\CN(CC)C/C(=C\c3ccc(O)c(OCC)c3)C2=O)ccc1O	?	-2%	40µM*	-20%
CN1C(=O)C(O)(CC(=O)/C=C/c2ccco2)c2cc(Br)ccc21 (configuration not stated)	-6%	-19%	18µM*	0%
CCOC(=O)C1Nc2ccc(Br)cc2C2C=CCC12 (configuration not stated)	-4%	-27%	28µM*	-1%
CCCSCCCNC(=O)CN1C(=O)COc2ccc(S(=O)(=O)N3CCC(C)CC3)cc21	9%	·	5.6µM*	·
N#Cc1c(N)n(-c2ccccc2N)c2nc3ccccc3nc12	-6%	2%	45µM*	-11%
COc1ccc(NC(=S)Nc2cccc(S(=O)(=O)N3CCCCC3)c2)cc1	-11%	-39%	35µM*	-14%
CCOC(=O)c1c(C)n(-c2ccc(F)cc2)c2ccc(O)cc12	-3%	-25%	-6%	-2%
Cc1ccccc1CS(=O)(=O)c1nnc([C@H](CC(C)C)NC(=O)OC(C)(C)C)o1	14µM*	?	2µM*	5%
Oc1ccc(NCc2ccc(OCc3ccccc3)cc2)cc1	-2%	-35%	7.1µM*	?
